# Reference: the supplement of paper PMC6555819
# Columns and labels:
# Assay in all cases: PBM binding z-score (relative to random genomic background probes); higher = stronger binding; sequences stand for … in GC…GCGATTGACAGCGTAGAATGAAGG
# [1] = test system: FXR:RXRa (NR concentration 270 nM, RXRa partner concentration 90 nM)
# How it was run: (§1)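 Custom Agilent 4×180K protein-binding microarrays carried double-stranded probes. Their 34-nt variable regions held direct-repeat seeds, single-nucleotide variants, half-site ablations and random human genomic background sequences. Arrays were incubated 1 h with ligand-free nuclear receptor dimers in PBS pH 7.4, 2% milk, 0.02% Triton X-100, 1 mM DTT, 0.2 mg/mL BSA and 0.4 mg/ml salmon testes DNA. Antibodies against each partner (one per run) detected binding, and scanned fluorescence was regression-normalized. Binding z-scores use random background probes as reference.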
# [2] = test system: LXRa:RXRa (NR concentration 270 nM, RXRa partner concentration 90 nM)
# How it was run: as §1
# [3] = test system: LXRa homodimer (NR concentration 270 nM)
# How it was run: as §1
# [4] = test system: LXRb:RXRa (NR concentration 270 nM, RXRa partner concentration 90 nM)
# How it was run: as §1
# [5] = test system: LXRb homodimer (NR concentration 270 nM)
# How it was run: as §1
# [6] = test system: PPARa:RXRa (NR concentration 270 nM, RXRa partner concentration 90 nM)
# How it was run: as §1
# [7] = test system: PPARg:RXRa (NR concentration 180 nM, RXRa partner concentration 90 nM)
# How it was run: as §1
# [8] = test system: PPARg:RXRa 270nM:90nM, anti-RXR (NR concentration 270 nM, RXRa partner concentration 90 nM)
# How it was run: as §1
# [9] = test system: PPARg:RXRa 30nM:10nM, anti-RXR (NR concentration 30 nM, RXRa partner concentration 10 nM)
# How it was run: as §1
# [10] = test system: PPARg:RXRa 90nM:30nM, anti-RXR (NR concentration 90 nM, RXRa partner concentration 30 nM)
# How it was run: as §1
Sequence,PBM binding z-score [1],PBM binding z-score [2],PBM binding z-score [3],PBM binding z-score [4],PBM binding z-score [5],PBM binding z-score [6],PBM binding z-score [7],PBM binding z-score [8],PBM binding z-score [9],PBM binding z-score [10]
TCTATTATTTGAAGGGCAACCGACGAGTCCGTTT,1.12,1.55,1.32,1.35,0.721,1.29,0.336,2.22,4.08,3.41
GCTGCTAGGTAAACTGATGGTCAGCTAAAGCTCG,-0.373,-0.492,-0.956,-0.723,-0.701,-0.566,-0.301,-0.644,-0.739,-0.98
AGAACCAGGGCACGCTGAGTTGATAGCAGAGTAG,-0.172,0.136,-0.611,-0.397,-1.03,1.29,1.55,1.19,-0.116,0.466
ACTTACGGGTCAACGAGGTTATATCACGCGTATA,6.93,5.07,1.5,4.54,1.09,5.82,5.28,4.92,2.11,3.79
TTACCAAGGTGAGCTGAGGTCGTTGAGCCAACTC,1.91,1.27,-0.402,0.809,-1.19,1.84,-0.225,0.876,-0.207,0.236
TCCAGTAGGTTACCAATGGGGCATTCAGCTTTCT,0.247,1.53,-0.513,0.676,-0.862,1.6,1.15,2.54,2.63,2.39
CCGAATGGGGCAGAAAGGTTACCATACCATCCGG,0.445,0.679,0.189,0.904,-0.832,2.53,2.67,4.16,2.22,3.95
GCAGACAGGAGAAACGCAGGTAACTCAGGGTGGC,-0.504,-0.393,-0.471,-0.777,-1.34,-0.523,0.376,-0.659,-0.781,-0.611
TCTAGATGGTCAAAGGTCACACACTCGAAATGCG,6.69,5.75,4.06,5.58,1.37,6.38,10.2,8.58,8.53,9.72
AGTCAAAGTTCAGGACCAGGTAACGTAAAGCACG,4.33,3.63,1.19,1.72,0.134,3.32,4.94,4.9,2.16,4.19
ATCTCCAGGTAACAAGTTCAGTGAAAGAGAGGAC,1.08,1.37,0.906,0.805,1.22,0.983,0.944,1.21,0.66,0.891
CCTTACGGGTCACTCCAGGTTATAGCTTCGGAGT,5.46,7.43,1.7,4.64,0.284,4.05,3.22,3.66,1,2.17
ACTTACGGGTCAACGAGGATATAGCACGCGTATA,6.53,4.05,0.457,3.61,0.828,5.43,5,5.19,2.12,3.85
ATACCAAGATGATCGTGAGGTCGTTGATACTAAC,1.11,0.576,0.456,0.892,0.0732,0.598,0.48,-0.158,0.129,-0.00184
CGAACGAGGGCATGAGTTGATAACAAATGCCGAT,0.424,0.218,-0.205,0.254,-0.653,1.44,1.53,1.35,0.389,0.841
ACTATTAGTTGACTTAGGGGAACCGATACGACGC,0.255,0.123,0.277,0.421,1.27,0.0304,0.951,0.244,0.351,0.326
GCTAGATGGTCAGTAAAAGGTCACACACCGGTCG,3.28,4.21,4.31,4.17,0.588,4.58,2.79,3.94,1.99,3.21
CGTCCAAGGTCAAATGTCAGTGAAGAGATGACGG,7.54,5.76,1.47,4.6,2.22,6.09,6.34,6.37,3.35,5.7
TCATATAGGTAATACAGGTCAAAGTCGGCATCTA,3.34,5.45,7.33,4.42,1.69,4.33,3.55,4.08,4.34,4.27
ATCTCTAGTTAACCAAGTTCAGTGAATGCCGAAC,0.219,1.08,1.32,0.741,0.807,0.492,-0.088,0.244,0.153,0.13
ATATGTAGATTAGCTGGGGTCATTCAGACTAGGC,3.43,3.51,1.55,4.27,1.51,4.33,1.45,2.53,0.88,1.9
CCAGACAGGTGAAAAGTAACTCAGTCTGGTACGC,-0.306,-0.0475,-0.078,0.0504,-0.286,1.01,1.08,2.27,0.369,1.43
TTGCCTAGGTCATTCAGGGGCCAGTATAGAAAGC,5.14,3.97,0.809,2.93,0.902,3.51,2.07,2.24,0.187,1.52
CTACCAAGGTGAACTAGGTCGTTGATTACTATTC,1.2,1,0.238,1.61,-0.516,2.59,1.12,1.6,0.168,1.05

Sequence,PBM binding z-score [1],PBM binding z-score [2],PBM binding z-score [3],PBM binding z-score [4],PBM binding z-score [5],PBM binding z-score [6],PBM binding z-score [7],PBM binding z-score [8],PBM binding z-score [9],PBM binding z-score [10]
TCGAGTAGGGTAGTCGGGGCATTCAGCCAACATA,-0.261,-0.324,-0.232,0.0407,-0.844,0.109,-0.307,0.468,0.525,0.442
CCTACTGGGCCATTCGGAGGTCATTGATCATATG,1.8,2.8,4.71,2.59,-0.128,3.01,1.38,2.45,0.304,1.27
CTTTACGGGTCACTCCAGGTTATAGCATCGGAGT,5.38,7.71,3.92,5.61,1.09,4.97,4.47,4.7,1.86,3.42
CCGAGTAGGTTAGGGGGCATTCAGGCAACGGTGA,1.36,1.91,0.834,4.42,6.02,4.43,6.67,7.33,5.18,7.46
CAAACTAGGTCACCGGAAGGTTAAAGTCCGCATG,5.17,4.53,1.89,3.61,0.743,5.67,9.32,7.58,5.78,7.27
ATATGTAGGTTACATCCGGCTCATTCAGGCTATG,0.486,2.28,0.223,1.13,0.756,3.04,4.81,3.99,1.57,3.14
ACAGACAGGTGAGAGAAGGTAACTCAGCTGGACG,0.34,-0.0792,-0.413,-0.366,-0.81,0.165,0.832,-0.247,0.0838,0.154
ATCTCTAGCTAAAAGTTCAGTGAATCCCGAGGAT,0.149,0.948,1.36,0.693,0.99,0.474,0.264,1.29,0.52,0.949
CCTACTGGGCCATTCTGAGGTCATTGATCATATG,2.12,3.35,4.95,2.83,0.173,3.25,1.63,2.38,0.733,1.84
CCAGACAGGTGAGAAGGCAACTCAGCCTCGATTA,0.0587,-0.0895,-0.234,-0.403,-0.663,0.376,0.575,0.793,-0.21,0.329
CGAACGAGGGCATGAGTTGATTGCAAATGCCGAT,0.319,0.271,-0.529,-0.0625,-0.873,1.14,1.26,1.58,0.205,1.08
CGAACTAGGCCATCCAGGACAGTGAATACATTGA,-0.177,-0.379,-0.0398,-0.306,-0.512,1.64,2.39,1.71,0.404,1.19
TCTTTTAGTTGAAGGGCAACCGACGAGTCCGTTT,0.645,1.13,0.171,1,1.62,1.16,-0.118,2.13,3.65,2.71
GCTATTAGTTGAAAGGGCGACCGAATGATTCTCG,-0.184,0.0609,-0.118,0.0118,-0.239,0.973,1.72,3.27,1.2,3.05
AGAACGAGGGCAATGAGCTGATAGCACGGGTGGC,0.394,0.368,-0.433,-0.35,-0.559,1.4,1.29,0.822,-0.0771,0.27
CCTCGTTGGTCAGGAGGTCACACACCGGATATGA,3.4,3.49,1.96,3.4,0.47,4.22,2.29,2.99,0.71,2.06
TCTGCTAGGTCAACGATCGTCAGCTAATCTGCTA,2.97,2.19,-0.465,1.24,-0.245,3.11,2.49,3.26,1.96,2.76
GTTAGTTGGTCAGTAAAAGGTCACACACCGGTCG,3.73,4.28,5.17,3.94,1.41,4.6,3.42,4.81,2.66,4.18
GCTTGCAGGCCATTTGGGTCACTCAATGACGGGC,0.139,0.261,-0.325,0.146,-0.138,1.74,0.845,0.922,0.00542,0.391
CCAAACAGGTGAGAAGGTAACTCAGCCTCGATTA,-0.19,-0.0558,-0.189,-0.138,-0.392,0.653,0.64,1.22,0.297,0.598
CCTAGCAGGCCAATATGGGTCACTCAAGGCTTGA,0.719,2.76,-0.00824,1.41,-0.863,3.05,1.57,1.86,0.00421,1.15
TGAATGAGCTTAAAGATCAGGGAACGTGGCGTCG,-0.0785,-0.405,-0.642,-0.65,-0.626,-0.428,0.39,0.417,-0.0177,0.152
ATCTCTAGGTATGACTCAGTTCAGTGAAGAACGC,0.312,0.266,0.305,0.205,0.789,0.0186,0.264,0.0643,-0.0117,0.0715
TCATATAGGTAATACAGGTGAAAGTCGGCATCTA,1.2,1.54,0.569,1.2,0.365,2.06,1.67,2.61,4.12,3.5
